The structures appear in SMILES notation. Results filed as inconclusive are left out. Unmarked numbers belong to inactive results. Activity calls are given as the source filed them. Calls follow the shape of the dose curve; as a rule, active = well fitted cell-killing curve with a large enough effect in the repeat runs; inconclusive = weak or mixed curves, or effect the other way; inactive = flat fitted curve, though single readings scatter.
% is scaled to controls: 0 for no effect and ±100 for the full control effect.

A short description of this assay: Caspase-3/7 induction in HepG2 cells by small molecules, qHTS cell viability counter screen (AID 1346981). Also: nearly all actives have a fitted effect of over 30% in size. The following applies: CellTiter-Fluor fluorescence, 17 h; series mostly up to 92.4 µM; activity change, negative = cytotoxicity: at the top concentration. The text has this:
U.S. Tox21 Program National Center for Advancing Translational Sciences [NCATS] NIH Chemical Genomics Center [NCGC] U.S. Environmental Protection Agency [EPA] National Institutes of Environmental Health Sciences [NIEHS] National Toxicology Program [NTP] U.S. Food and Drug Administration [FDA] Tox21 Assay Overview: Apoptosis is a process of programmed cell death and plays a central role in the development of multicellular organisms. It is a highly regulated process and induces cell death by activating caspases, which are the members of cysteine aspartic acid-specific protease (caspase) family. Caspases involved in apoptosis are classified by their mechanism of action as initiator caspases (caspase-2, -8, -9 and -10) and executioner caspases (caspase-3, -6, and -7). Inhibition of apoptosis results in number of cancers, autoimmune diseases, inflammatory diseases and viral infection. To identify small molecule compounds that induce apoptosis, a homogeneous, luminescent Caspase-Glo 3/7 assay was used. Wild type HepG2 cells were used to screen Tox21 libraries for identifying caspase-3/7 activity inducers. Also cytotoxicity of the compounds was tested in parallel by measuring the cell viability using CellTiter-Fluor assay system in the same wells.
Tox21 Assay Protocol Summary: HepG2 cells were dispensed at 2,000 per well in 5uL of culture medium into white solid bottom 1536-well plates (Corning Life Sciences, Corning, NY) using a Multidrop Combi (Thermo Scientific, Waltham, MA) dispenser. The assay plates were incubated at 37 C and 5% CO2 for 5hr, and then 23nL of compounds dissolved in DMSO and positive control were transferred using a Pintool station ([…], San Diego, CA). The assay plates were incubated at 37C and 5% CO2 for 17hr. For cytotoxicity read, after 16hr incubation at 37C, 1uL CellTiter-Fluor reagent (Promega Corporation, Madison, WI) was added to each well of the assay plates using Flying Reagent Dispenser (FRD, Aurora Discovery, San Diego, CA). After 1hr incubation at 37C and 5% CO2, the fluorescence signal was quantified using a ViewLux plate reader (PerkinElmer, Shelton, CT).
For orientation: qHTS replaces the single test concentration by a dilution series.
On to `CCN[C@H](C)Cc1cccc(C(F)(F)F)c1`, for which the “activity change, negative = cytotoxicity” value was -10.1%.

For `CCOC(=O)c1ncn2c1CN(C)C(=O)c1c(I)cccc1-2`, the “activity change, negative = cytotoxicity” value is -7.6% [at 42.5 µM].

With `CCC1(CC)C(=O)C=CNC1=O`, the “activity change, negative = cytotoxicity” value is 2.6% [at 42.5 µM].

Consider `ClCOCCl`, for which the “activity change, negative = cytotoxicity” value was -1.38%.

Take `CC(C)N(Cc1ccccc1)C(=O)C(C)(C)C`: the “activity change, negative = cytotoxicity” value is 10.7%.

Take `CCN(CCO)CCn1c(Cc2ccccc2)nc2c1c(=O)n(C)c(=O)n2C`: the “activity change, negative = cytotoxicity” value is -1.59% [at 42.5 µM].

Regarding `CCN(CC)CCOC(=O)C(O)(c1ccccc1)c1ccccc1`, the “activity change, negative = cytotoxicity” value is 8.05% [at 42.5 µM].

In the case of `O=C(Cl)OCc1ccccc1`, the “activity change, negative = cytotoxicity” value is 8.98%.

As for `CN=CNc1ccc(C)cc1C`, the “activity change, negative = cytotoxicity” value is 5.01%.

Regarding `O=C(O)C(Cl)Br` (stereo not given), the “activity change, negative = cytotoxicity” value is 3.71%.

On to `CCC(C(N)=O)N1CCCC1=O` (stereo not given), for which the “activity change, negative = cytotoxicity” value was 4.53% [at 42.5 µM].

Take `CCC(=O)OC1(c2ccccc2)CCN(C)CC1`: the “activity change, negative = cytotoxicity” value was -0.343%.

Take `c1cncc([C@@H]2CCCCN2)c1`: the “activity change, negative = cytotoxicity” value was -0.0856%.

For `NC(=O)CS(=O)C(c1ccccc1)c1ccccc1` (stereo not given), the “activity change, negative = cytotoxicity” value was 0.753% [at 42.5 µM].

On to `CC(C)(C1CCC(O)CC1)C1CCC(O)CC1` (stereo not given), for which the “activity change, negative = cytotoxicity” value was 0.857%.

With `CCc1ccc(C2CCNCC2)cc1`, the “activity change, negative = cytotoxicity” value was -2.54% [at 42.5 µM].

Regarding `CC1NCCOC1c1ccccc1` (stereo not given), the “activity change, negative = cytotoxicity” value was 3.64% [at 42.5 µM].

Consider `CCN[C@@H](C)Cc1cccc(C(F)(F)F)c1`, for which the “activity change, negative = cytotoxicity” value was 0.546% [at 42.5 µM].

As to `CCOP(=S)(OCC)SCCl`, the “activity change, negative = cytotoxicity” value is 5.9%.

Regarding `CC[C@H](O)C(C[C@H](C)N(C)C)(c1ccccc1)c1ccccc1`, the “activity change, negative = cytotoxicity” value was -3.89%.

For `NNC(N)=O`, the “activity change, negative = cytotoxicity” value was -1.89%.

For `O=C/C=C/c1ccco1`, the “activity change, negative = cytotoxicity” value was -1.51%.

`COc1cc(CCN)cc(OC)c1OC`: the “activity change, negative = cytotoxicity” value was -0.31%.

Turning to `Cc1cc(OC(=O)N(C)C)nn1C(=O)N(C)C`, the “activity change, negative = cytotoxicity” value is -1.31%.

Consider `NNCc1ccccc1`, for which the “activity change, negative = cytotoxicity” value is -2.05%.

With `Clc1ccc(C(Cl)(Cl)Cl)cn1`, the “activity change, negative = cytotoxicity” value was 5.05%.

For `O=c1[nH]c2ccccc2n1C1CCNCC1`, the “activity change, negative = cytotoxicity” value was 3.98% [at 42.5 µM].

Consider `ClCCCCCCCl`, for which the “activity change, negative = cytotoxicity” value was -1.92%.

With `ClC1=C(Cl)C2(Cl)C(CBr)CC1(Cl)C2(Cl)Cl` (stereo not given), the Potency entry is “inactive”.

In the case of `CCNP(=S)(OC)O/C(C)=C/C(=O)OC(C)C` (stereo not given), the “activity change, negative = cytotoxicity” value is 0.181%.

Turning to `C(COCC1CO1)OCC1CO1` (stereo not given), the “activity change, negative = cytotoxicity” value was -2.67%.

On to `CCCCCCCCSC(=O)Oc1cc(Cl)nnc1-c1ccccc1`, for which the “activity change, negative = cytotoxicity” value is -2.14%.

In the case of `CS(=O)(=O)Cl`, the “activity change, negative = cytotoxicity” value was 10.6%.

Take `CCCC(C)(COC(N)=O)COC(N)=O`: the “activity change, negative = cytotoxicity” value is -2.62%.

As to `CN1COCN(Cc2cnc(Cl)s2)/C1=N\[N+](=O)[O-]`, the “activity change, negative = cytotoxicity” value was 4.32%.

As for `CCOC(=O)CC(SP(=S)(OC)OC)C(=O)OCC` (stereo not given), the Potency result is “inactive”.

With `O=C(O)CBr`, the “activity change, negative = cytotoxicity” value is 9.29%.

Regarding `C=CC(=O)OCCN(C)C`, the “activity change, negative = cytotoxicity” value was 5.6%.

Consider `Brc1c(Br)c(Br)c(Br)c(Br)c1Br`, for which the activity change, negative = cytotoxicity was 7.69% [at 8.39 µM].

With `C#CCOC(=O)/C=C(C)/C=C/CC(C)CCCC(C)C` (stereo not given), the “activity change, negative = cytotoxicity” value is 5.74%.

The values are drawn from PubChem BioAssay (Tox21).
